Tau FP inhib – tau fibrillization inhibition (FP). P10636. K18 P301L tau heparin fibrillization, Alexa594 FP, 6 h. Potency, µM (top dose mostly 57.7 µM), inactives show at the highest dose activity, negative = inhibition, most hits filed as inhibitors. hit rate 0.39% among 280,000. AID 1468; further: nearly all actives have a fitted effect of over 55% in size
Target sequence (P10636 561-689 P618L limits assumed): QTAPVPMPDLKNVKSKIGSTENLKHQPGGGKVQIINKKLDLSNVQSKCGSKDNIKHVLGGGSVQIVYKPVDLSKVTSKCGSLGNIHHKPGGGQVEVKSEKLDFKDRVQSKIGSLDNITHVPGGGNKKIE
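Human K18 P301L fragment (15 uM unlabeled plus 0.24 uM Alexa 594-labeled) in 100 mM sodium acetate pH 7 with compound, aggregation induced by 20 uM heparin for 6 hr at 37 C. ThT (30 uM) added for 1 hr, then Alexa 594 FP read.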
KinaseGlo FLuc – Kinase-Glo luciferase inhibition (counter-screen) | Potency, µM (series often up to 38.3 µM), for the others: top-dose activity change, negative = inhibition, actives largely listed as inhibitors | hit rate 0.28% among 200,000 | Kinase-Glo luciferase, ATP luminescence, 8 min; further: nearly all actives have a fitted effect of over 60% in size
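Light output from Kinase-Glo luciferase with luciferin and 10 uM ATP in 50 mM imidazole pH 7.2, KCl, MgCl2, Tween 20, BSA; compound pin-delivered, 8-min ambient incubation, then luminescence read.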
NPSR antag – blocks cAMP signaling of the human neuropeptide S receptor | Q6W5P4 | CHO-NPSR cells, cAMP TR-FRET, antagonist mode | Potency, µM (titrated, usually from 38.3 µM), without a hit: at the top dose activity change, negative = inhibition, most hits filed as inhibitors | hit rate 1% among 220,000 | AID 1461; further: nearly all actives have a fitted effect of over 50% in size
Target sequence (Q6W5P4 whole entry, looked up): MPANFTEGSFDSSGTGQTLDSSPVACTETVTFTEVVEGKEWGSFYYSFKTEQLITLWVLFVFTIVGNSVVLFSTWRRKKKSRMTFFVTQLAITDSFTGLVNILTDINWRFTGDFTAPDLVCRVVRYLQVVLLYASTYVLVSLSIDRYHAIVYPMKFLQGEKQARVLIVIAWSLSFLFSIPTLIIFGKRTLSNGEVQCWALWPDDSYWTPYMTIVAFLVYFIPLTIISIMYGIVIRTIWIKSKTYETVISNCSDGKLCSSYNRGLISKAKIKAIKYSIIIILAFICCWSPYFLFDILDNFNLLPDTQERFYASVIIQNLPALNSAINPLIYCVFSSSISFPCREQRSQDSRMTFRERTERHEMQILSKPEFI
Tau fibril ThT – blocks human tau fibril formation measured by thioflavin T; P10636; recombinant tau K18 P301L, heparin-induced fibrillization, ThT fluorescence; Potency, µM (series often up to 57.4 µM), for inactives: top-dose activity, negative = inhibition, actives largely listed as inhibitors; hit rate 2.1% among 270,000; AID 1460; further: nearly all actives have a fitted effect of over 55% in size
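Aggregation was driven by heparin (20 uM final) acting on recombinant tau […] bearing P301L in 100 mM sodium acetate pH 7; fibrils were detected with Thioflavin T.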
Tau fluor cs – counter-screen for tau fibril formation inhibitors; tau K18 P301L Alexa594 fluorescence, heparin fibrillization; Potency, µM (titrated, usually from 57.7 µM), for inactives: top-dose activity change, negative = decrease; hit rate 0.93% among 280,000; AID 1463; further: nearly all actives have a fitted effect of over 55% in size
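Human tau K18 P301L (15 uM unlabeled, 0.24 uM Alexa 594-labeled) in 100 mM sodium acetate pH 7 with 20 uM heparin, 6 hr at 37 C. ThT 30 uM added, 1 hr ambient; Alexa 594 FP and total fluorescence read at 555/632 nm.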
Numbers without * were called inactive; ? = inconclusive; · = no result given; ! = not confirmed by another sample; [ ] = another dose, or the depositor's remark. The list is not random: actives were taken first. Their share in the collection is about 3.3%. The call rests on the fitted dose curve; in most records, active means well fitted curve in the direction sought with a large enough effect; inconclusive means small, poorly fitted or top-dose-only effect, or another doubt; inactive means no such curve, though single readings can be large; an effect the other way counts as inactive or inconclusive. On the % scale 0 is the no-effect control and ±100 the full control effect; potency means the concentration at half of the fitted maximal effect.

SMILES	Tau FP inhib	KinaseGlo FLuc	NPSR antag	Tau fibril ThT	Tau fluor cs
COc1ccc2nc(N3C(=O)/C(=C/c4ccccc4)NC3=S)sc2c1	-3.4%	-2.4%	-10.2%	3.98µM*	?
O=C(Nc1ccc(N2CCN(c3ccc(C(F)(F)F)cn3)CC2)nc1)c1cccs1	-2.6%	·	-16.0%	?	?
Cc1cc(N2CCOCC2)ccc1/C=C\[N+](=O)[O-]	12.7%	-3.2%	0.8%	11.2µM*	?
CN1CCN(NS(=O)(=O)c2ccc(Cl)s2)CC1	?	-0.2%	8.6%	17.8µM*	-25.5%
COc1cccc(C2C3=C(N=c4s/c(=C\c5cccc(O)c5)c(=O)n42)c2ccccc2CC3)c1OC (stereo unspecified)	22.4µM*	0.1%	?	?	?
CCN(Cc1ccccc1)C(=O)Cn1c(=O)oc2cc(S(=O)(=O)N3CCCCCC3)ccc21	1.6%	·	·	7.5%	-13.0%
Cc1cc(C)c2c(=O)n(CC(=O)NCCCN3CCOCC3)sc2n1	15.8µM*	7.94µM*	-4.2%[46.1 µM]	10µM*	-20.8%
COc1ccc(/C=N/Nc2nc(-c3cccnc3)nc3ccccc23)cc1OC	11.1%	·	-7.4%	?	?
NS(=O)(=O)c1ccc(N/N=C/c2cn(-c3ccccc3)nc2-c2ccccc2)c([N+](=O)[O-])c1	3.7%	-5.7%	-40.3%	15.8µM*	17.8µM*[quencher]
CCC12CCCN3CCc4c(n(c5ccccc45)C(O)(C(=O)OC)C1)C32 (stereo unspecified)	?	·	-3.4%	17.8µM*	?
CN1CCN(c2cc(N3CCc4ccccc4C3)c(F)cc2[N+](=O)[O-])CC1	-0.6%	4.1%	?	12.6µM*	-26.6%
c1ccc(-c2cn3c4c(sc3n2)CCCC4)cc1	-0.1%	11.2µM*	23.7%[46.1 µM]	?	-8.5%
COc1ccc(Nc2cc(C(=O)NCCCN(C)Cc3ccccc3)c3ccccc3n2)cc1OC	?	·	·	?	28.2µM*[quencher]
CC(C)C1O[C@H](/C=C\c2ccccc2)OCC1(C)C (stereo partly specified)	·	-5.7%[7.66 µM]	·	·	·
CC(=O)NN1C(=O)/C(=C\c2ccc(Br)o2)SC1=S	10.9%	-0.7%	-11.2%	25.1µM*	-25.4%
N#C/C(=C\c1c[nH]c2ccccc12)C(=O)c1ccc(O)c(O)c1	4.2%	-4.6%	-17.2%[46.1 µM]	10µM*	15.8µM*[quencher]
O=c1[nH]c2ccc(NC(=S)Nc3ccc(F)cc3)cc2[nH]1	-1.4%	·	-5.4%	?	-22.4%
COc1cccc(C2C3=C(N=c4s/c(=C\c5ccc(O)cc5)c(=O)n42)c2ccccc2CC3)c1OC (stereo unspecified)	-7.5%	3.3%	-13.6%[46.1 µM]	?	?
COc1ccc(OC)c(N2C(=O)C(Cl)=C(N3CCOCC3)C2=O)c1	25.1µM*	7.7%	-10.2%[46.1 µM]	14.1µM*	?
O=[N+]([O-])c1ccc(Nc2c3ccccc3nc3ccccc23)cc1	?	-2.2%	6.31µM*	10µM*	11.2µM*[quencher]
O=C(Nc1ccc(N2CCOCC2)cc1)c1cc2c(s1)CCCCC2	8.2%	0.9%	-11.5%	10µM*	?
Nc1nc(-c2ccc(Br)s2)c(Br)s1	-0.9%	-5.8%	-10.5%[46.1 µM]	?	14.1µM*[quencher]
Cc1cc(Nc2cccc(C(F)(F)F)c2)nc2ccc(NC(=O)c3ccc(N(C)C)cc3)cc12	-8.6%	·	·	3.55µM*	3.55µM*[quencher]
NNC(=O)c1sc2cc(C(F)(F)F)cnc2c1-c1cccs1	-0.9%	·	-7.7%	-3.6%	-1.8%
N#Cc1cccc(-n2nnnc2-c2ccccn2)c1	-1.8%	·	-9.9%[46.1 µM]	6.31µM*	14.1µM*[quencher]
SMILES	Tau FP inhib	KinaseGlo FLuc	NPSR antag	Tau fibril ThT	Tau fluor cs
CCN(CC)c1ccc(NC(=O)c2sc3nc(-c4ccccc4)cn3c2C)cc1	12.5%	·	·	2.24µM*	?
O=[N+]([O-])c1ccc2c(c1Nc1ccccc1Cl)=NC1(CCCCC1)N=2	0.4%	·	14.2%	-19.6%	-15.1%
Oc1ccc(NCc2cccc(OCc3ccc(F)cc3)c2)cc1	?	-3.8%	12.6%	22.4µM*	?
C=CCOC(=O)NC(c1ccc(F)c(F)c1)C(C(C)=O)C(=O)OC (stereo unspecified)	-3.0%	-1.1%	·	-3.5%	-2.9%
Cc1ccc([N+](=O)[O-])cc1N/C=C/C(=O)c1ccco1	-5.0%	-1.4%	-3.6%[46.1 µM]	?	-10.3%
COc1ccc(NC(=O)Cn2c(=O)n(CCCCCC(=O)NCc3ccc4c(c3)OCO4)c(=O)c3sccc32)cc1Cl	-17.9%	·	·	?	-27.8%
COc1ccccc1Nc1ccc([N+](=O)[O-])cc1N	12.9%	0.0%	-18.6%	14.1µM*	?
O=C(/C=C/c1ccc(O)c(O)c1)c1ccccc1O	?	·	?	12.6µM*	?
COc1ccccc1OCCNc1cc(N2CCCCC2)ccc1[N+](=O)[O-]	11.9%	1.7%	-20.2%	?	-21.7%
CCOc1ccc(CNS(=O)(=O)c2ccc3[nH]c4c(c3c2)CCCC4)cc1OC	5.4%	·	·	-23.8%	?
Cc1ccccc1CN1C(=O)c2ccccc2Sc2ccc(C(=O)OCc3ccco3)cc21	-4.2%	·	·	-6.6%	-11.1%
COc1ccc(C(=O)Nc2sc3c(c2C#N)CCN(C(C)=O)C3)cc1	-6.8%	0.1%	0.8%	?	-11.4%
COc1ccc(/C=C/C(=O)c2cc(O)ccc2O)cc1	?	-12.9%	·	14.1µM*	14.1µM*[quencher]
CC1=NN(c2ccc(C(=O)OC(C)C)cc2)C(=O)/C1=C\C=C\c1ccco1	-3.8%	-13.9%	-22.1%[46.1 µM]	3.3%	-5.6%
CCCCN(CCCNC(=O)c1cc(Nc2ccc(OC)c(OC)c2)nc2ccccc12)Cc1ccccc1	14.7%	·	·	?	12.6µM*[quencher]
N#CC1=C(N)N=C(SCc2ccccc2)C(C(N)=O)C12CCCCC2 (stereo unspecified)	9.6%	1.8%	-24.3%[46.1 µM]	-9.3%	0.8%
O=C1COc2cc(S(=O)(=O)NCc3ccco3)c(Cl)cc2N1	-9.6%	·	·	?	-12.2%
O=C(O)c1ccc(/C=C/c2nc3sc4c(c3c(=O)[nH]2)CCC4)cc1	3.9%	-2.4%	-5.1%	-11.7%	-1.1%
O=C(N/N=C\c1ccc([N+](=O)[O-])o1)c1ccc(O)cc1	·	-4.7%[17.1 µM]	·	·	·
Cc1cc(N2CCN(C)CC2)nc2ccc(NC(=O)c3cccnc3Cl)cc12	-5.1%	3.2%	-10.8%[46.1 µM]	?	-16.6%
O=C1CC(c2ccccc2)=NN1c1nc(-c2ccccc2)cs1	?	4.4%	-7.0%	10µM*	?
O=C(CSc1ccnc(=O)[nH]1)NCc1ccc(F)cc1	-3.7%	·	·	-4.9%	-7.0%
COc1ccc(C(=O)Oc2c(Sc3ccccc3)c(C)nn2-c2ccccc2)c(OC)c1	-10.4%	·	·	?	-16.4%
COc1ccc(OC)c(N2Cc3cc(C)c(C)cc3C2)c1	-7.8%	-1.8%	-6.3%[46.1 µM]	?	-22.1%
COC(=O)C1=C(C)N=C2SC(C#N)=C(N)N2C1c1ccc(OCc2ccccc2)cc1 (stereo unspecified)	?	1.3%	-24.0%[46.1 µM]	?	7.94µM*[quencher]
NC(=O)C1CCN(C2=C(Cl)C(=O)c3ccccc3C2=O)CC1	3.4%	?	10µM*	13.0%	3.3%
COc1ccc(N=C2S/C(=C\c3ccc(OCC(=O)O)cc3)C(=O)N2CCc2c[nH]c3ccccc23)cc1	?	4.8%	-2.3%	7.0%	10.6%
CCOC(=O)N1CCN(Cc2nc3cc(NC(=O)CC(C)C)ccc3n2C(C)C)CC1	6.3%	·	·	9.7%	7.7%
